From PubChem BioAssay (NCATS)
Results filed as inconclusive are left out. Activity calls are given as the source filed them. Unless noted, the call rests on the fitted dose curve; in most records, active means well fitted curve in the direction sought with a large enough effect; inconclusive means small, poorly fitted or top-dose-only effect, or another doubt; inactive means no such curve, though single readings can be large; an effect the other way counts as inactive or inconclusive.

How the values were obtained:
[1] = Cellular Toxicity (caspase-3) HepG2 (AID 654);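 further: cells exposed to compound for 16 hours before reading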
Outline: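 HepG2 cells (1500/well) were treated 16 h at 37 °C in complete medium, then caspase 3/7 activity was read by Caspase-Glo luminescence. Data were normalized to DMSO and 100 uM tamoxifen; AC50 came from Hill-equation fits of qHTS concentration-response.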

[2] = Cellular Toxicity (caspase-3) Jurkat (AID 655);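 further: cells exposed to compound for 16 h at 37 °C before reading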
Outline: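 qHTS in human Jurkat T-cell leukemia line: 16 hr compound treatment at 37 °C, caspase-3/7 activity measured by Caspase-Glo luminescence. AC50 derived from Hill equation.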

[3] = Cellular Toxicity (caspase-3) HUV-EC-C (AID 656)
Outline: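 Concentration-dependent caspase 3/7 induction was assessed in HUV-EC-C cells exposed for 16 hours. Data scaled between DMSO and tamoxifen (100 uM) controls.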

[4] = Cellular Toxicity (caspase-3) SHSY5Y (AID 657)
Outline: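 Readout: caspase-cleaved peptide-aminoluciferin substrate driving luciferase light in SH-SY5Y neuroblastoma cells after 16 h treatment. Response normalized to DMSO and 10 uM staurosporine controls.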

[5] = Cellular Toxicity (caspase-3) BJ (AID 658)
Outline: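 BJ human foreskin fibroblasts, 1000 cells/well, treated 16 hours at 37 °C in complete medium; caspase 3/7 activity by Caspase-Glo luminescence after 1 hr at room temperature. Normalized to DMSO and 10 uM staurosporine; AC50 from Hill fits.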

[6] = Cellular Toxicity (caspase-3) MRC-5 (AID 659)
Outline: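 MRC-5 human normal lung fibroblasts, 1500 cells/well, treated 16 h at 37 °C in complete medium. Caspase 3/7 measured by Caspase-Glo luminescence after 1 h at room temperature. Normalized to DMSO and 10 uM staurosporine; AC50 from Hill fit.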

[7] = Cellular Toxicity (caspase-3) Mesangial (AID 660)
Outline: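 Human renal glomerular mesangial cells, 1000/well, 5 h at 37 C before 16 h compound treatment. Caspase-Glo 3/7 luminescence after 20 min; normalized to DMSO and 100 uM tamoxifen, AC50 from Hill fit.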

[8] = Cellular Toxicity (caspase-3) SK-N-SH (AID 661)
Outline: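 Human SK-N-SH neuroblastoma cells, 1500/well, were exposed to compounds for 16 hours at 37 °C. Caspase-Glo 3/7 luminescence was normalized to DMSO (basal) and 10 uM staurosporine (100%), and AC50 came from a Hill fit.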

[9] = Cellular Toxicity (caspase-3) H-4-II-E (AID 663);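 further: cells exposed to compound for 16 hr before readout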
Outline: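 Rat hepatoma H-4-II-E cells (1500/well) plated 5 hr, then exposed to compound titrations for 16 hr at 37 °C. Caspase-Glo 3/7 luminescence read after 20 min at RT; data normalized to DMSO and 100 uM tamoxifen, AC50 from Hill fits.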

[10] = Cellular Toxicity (caspase-3) Hek293 (AID 664);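 further: cells exposed to compound for 16 h at 37 °C before readout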
Outline: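 HEK293 cells in complete medium treated 16 h at 37 °C, then Caspase-Glo 3/7 luminescence read after 20 min at room temperature. Normalized to DMSO and 100 uM tamoxifen; AC50 from Hill fit of concentration-response.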

[11] = Cellular Toxicity (caspase-3) N2a (AID 665);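 further: compound exposure lasted 16 h at 37 °C before readout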
Outline: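 Mouse N2a neuroblastoma cells, 1500 per well, treated 16 h at 37 °C in complete medium; caspase-3/7 activity by Caspase-Glo luminescence after 1 h. Normalized to DMSO and 10 uM staurosporine; AC50 from Hill fits.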

[12] = Cellular Toxicity (caspase-3) NIH 3T3 (AID 666)
Outline: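 Mouse NIH 3T3 fibroblasts (1000/well) treated 16 h at 37 C; caspase-3/7 activity measured by Caspase-Glo 3/7 luminescence after 20 min. Normalized to DMSO and 100 uM tamoxifen; AC50 from Hill fits.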

[13] = Cellular Toxicity (caspase-3) Renal Proximal Tubule (AID 667);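 further: cells exposed to compound for 16 hours at 37 °C before detection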
Outline: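 Caspase-Glo 3/7 read-out, rat primary kidney proximal tubule cells. Compound exposure 16 h, 37 °C; detection after 1 h at RT. Activity scaled to DMSO and 10 uM staurosporine.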

[14] = biological target: Cytochrome P450 3A4 (Homo sapiens) (UniProt P08684); test: qHTS Assay for Inhibitors and Substrates of Cytochrome P450 3A4 (AID 884); further: series mostly up to about 57 µM; nearly all actives have a fitted effect of over 50% in size
Cytochrome P450 3A4 (Homo sapiens), sequence (P08684 whole entry, looked up): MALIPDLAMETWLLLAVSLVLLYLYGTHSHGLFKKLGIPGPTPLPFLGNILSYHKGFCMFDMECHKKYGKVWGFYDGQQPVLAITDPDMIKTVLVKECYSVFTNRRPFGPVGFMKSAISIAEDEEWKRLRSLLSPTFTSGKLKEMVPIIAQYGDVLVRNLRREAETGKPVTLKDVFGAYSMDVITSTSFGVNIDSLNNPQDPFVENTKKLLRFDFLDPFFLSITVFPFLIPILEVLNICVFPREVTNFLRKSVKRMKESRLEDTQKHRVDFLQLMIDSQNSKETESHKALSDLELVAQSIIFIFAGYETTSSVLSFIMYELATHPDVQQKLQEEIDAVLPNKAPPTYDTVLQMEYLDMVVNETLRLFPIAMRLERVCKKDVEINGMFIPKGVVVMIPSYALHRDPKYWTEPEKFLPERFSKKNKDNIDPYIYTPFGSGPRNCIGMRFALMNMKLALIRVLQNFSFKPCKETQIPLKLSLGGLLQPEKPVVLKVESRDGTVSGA
Outline: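 20 nM human CYP3A4 with 25 uM Luciferin-PPXE (at KM) in 200 mM KPO4, preincubated 10 min with compound; NADPH regeneration started a 60 min RT reaction. Luciferin detected by luminescence, normalized to 57 uM ketoconazole as full inhibition.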

[15] = biological target: 3',5'-cyclic-AMP phosphodiesterase 4B (Homo sapiens) (UniProt Q07343); test: qHTS Assay for Inhibitors of PDE-IV (AID 607; active means well fitted activation curve with a large enough effect in the main read-out, with a control signal flat, not every such curve was filed as active)
3',5'-cyclic-AMP phosphodiesterase 4B (Homo sapiens), sequence (Q07343 whole entry, looked up): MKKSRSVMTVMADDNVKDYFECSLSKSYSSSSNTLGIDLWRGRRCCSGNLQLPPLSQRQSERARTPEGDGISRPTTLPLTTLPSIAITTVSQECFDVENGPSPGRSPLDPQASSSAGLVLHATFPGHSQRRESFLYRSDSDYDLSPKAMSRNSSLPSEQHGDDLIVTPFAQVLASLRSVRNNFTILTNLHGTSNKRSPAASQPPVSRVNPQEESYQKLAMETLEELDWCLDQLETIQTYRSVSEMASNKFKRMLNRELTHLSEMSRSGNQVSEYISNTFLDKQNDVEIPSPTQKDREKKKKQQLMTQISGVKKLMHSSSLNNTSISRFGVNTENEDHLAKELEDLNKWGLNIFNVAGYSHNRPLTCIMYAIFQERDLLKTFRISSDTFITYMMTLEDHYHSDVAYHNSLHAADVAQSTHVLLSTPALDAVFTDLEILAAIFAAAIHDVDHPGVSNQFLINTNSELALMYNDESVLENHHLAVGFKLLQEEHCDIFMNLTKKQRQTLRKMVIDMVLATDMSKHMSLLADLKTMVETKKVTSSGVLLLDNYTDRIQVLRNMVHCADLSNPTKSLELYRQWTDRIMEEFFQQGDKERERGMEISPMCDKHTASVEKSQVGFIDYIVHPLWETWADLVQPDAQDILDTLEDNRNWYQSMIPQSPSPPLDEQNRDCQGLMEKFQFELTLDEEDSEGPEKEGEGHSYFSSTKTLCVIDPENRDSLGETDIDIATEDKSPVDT
Outline: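 Live HEK293 cells with a modified cyclic nucleotide-gated (CNG) channel report intracellular cAMP via membrane-potential dye fluorescence (ex 535/em 590 nm). Endogenous PDE-IV was targeted. Compounds were tested at up to 22.9 uM final; RO 20-1724 100 uM served as control.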

[16] = biological target: Guanine nucleotide-binding protein G(i) subunit alpha-1 (Homo sapiens) (UniProt P63096); test: qHTS Assay for Inhibitors of RGS12 GoLoco Motif Activity (Green Fluorophore) (AID 879);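 further: negative values mean loss of peptide binding seen as reduced polarization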
Guanine nucleotide-binding protein G(i) subunit alpha-1 (Homo sapiens), sequence (P63096 whole entry, looked up): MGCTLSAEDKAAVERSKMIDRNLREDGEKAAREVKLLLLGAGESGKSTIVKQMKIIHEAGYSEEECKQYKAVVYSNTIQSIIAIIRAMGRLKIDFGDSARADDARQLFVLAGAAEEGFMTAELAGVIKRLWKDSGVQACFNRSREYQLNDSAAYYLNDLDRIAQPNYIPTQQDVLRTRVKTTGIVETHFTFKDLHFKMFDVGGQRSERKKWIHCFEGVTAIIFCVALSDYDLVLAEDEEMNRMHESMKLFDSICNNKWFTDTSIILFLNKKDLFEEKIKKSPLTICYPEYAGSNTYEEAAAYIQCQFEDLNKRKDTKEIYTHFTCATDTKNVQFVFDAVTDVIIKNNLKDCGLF
Outline: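 Fluorescence polarization assay: 50 nM Gαi1 with 10 nM FITC-labeled RGS12 GoLoco peptide in 10 mM Tris pH 7.5, 150 mM NaCl, 0.1 mM GDP, 0.05% NP40, 10 min at room temperature with compound.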

[17] = biological target: Cytochrome P450 3A4 (Homo sapiens) (UniProt P08684); test: qHTS Assay for Activators of Cytochrome P450 3A4 (AID 885); further: nearly all actives have a fitted effect of over 65% in size
Outline: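 Quantitative HTS format: compounds preincubated with 20nM human CYP3A4 and Luciferin-PPXE substrate at KM, reaction started by NADPH regeneration, stopped after 60 min, luciferase luminescence read 20 min later.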

[18] = biological target: Cytochrome P450 2C19 (Homo sapiens) (UniProt P33261); test: qHTS Assay for Inhibitors and Substrates of Cytochrome P450 2C19 (AID 899); further: nearly all actives have a fitted effect of over 60% in size
Cytochrome P450 2C19 (Homo sapiens), sequence (P33261 whole entry, looked up): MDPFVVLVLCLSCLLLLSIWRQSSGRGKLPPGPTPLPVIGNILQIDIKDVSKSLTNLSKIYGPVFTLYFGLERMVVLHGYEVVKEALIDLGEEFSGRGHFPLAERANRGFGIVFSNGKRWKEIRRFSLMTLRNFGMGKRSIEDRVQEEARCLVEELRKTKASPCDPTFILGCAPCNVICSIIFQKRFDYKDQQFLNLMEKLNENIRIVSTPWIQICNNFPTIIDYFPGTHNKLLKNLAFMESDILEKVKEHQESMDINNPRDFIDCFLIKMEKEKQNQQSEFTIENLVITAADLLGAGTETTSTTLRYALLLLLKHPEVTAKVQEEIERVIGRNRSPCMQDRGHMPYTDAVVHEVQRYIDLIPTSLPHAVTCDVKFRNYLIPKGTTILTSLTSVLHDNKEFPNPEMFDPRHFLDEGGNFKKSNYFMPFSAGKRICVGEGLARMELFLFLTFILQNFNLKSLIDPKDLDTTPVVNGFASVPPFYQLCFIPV
Outline: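 Signal comes from luciferase acting on luciferin released by CYP2C19-mediated hydroxylation of Luciferin-H EGE, 10uM (KM). Assay mix: 5nM enzyme, 50mM KPO4; 60 min at 37C with NADPH regeneration. Data normalized against 57uM ketoconazole.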

[19] = qHTS Assay for Identification of Small Molecule Agonists for Thrombopoietin (TPO) Signaling Pathway (AID 917)
Outline: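 IL-3-dependent murine pro-B Ba/F3 cells, stably transfected with human TPO receptor and GpIIb-promoter luciferase, are incubated 24 hrs at 37 C with test compound and 26 pM TPO; luciferase signal is read after 10 min at room temperature.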

[20] = Confirmation and Secondary Assay for Modulators of Hemoglobin Beta Chain Splicing at IVS2 654 locus (AID 910);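 further: HeLa cells stably carrying EGFP split by mutant beta-globin IVS2-654 intron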
Outline: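 HeLa cells stably expressing EGFP interrupted by β-globin IVS2-654 intron, seeded overnight in Opti-MEM/2% FCS, then treated 2 days at 37 °C. Restored splicing read as total peak GFP intensity per well by laser scanning cytometry (488 nm excitation, 500–520 nm emission); 500 nM antisense PNA as control.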

Measured: outcome

C=C1C[C@]23C[C@@]1(O)CC[C@H]2[C@@]12C=C[C@H](O)[C@@](C)(C(=O)O1)[C@H]2[C@@H]3C(=O)O
not listed: [14] | [15] | [16] | [17] | [18] | [19] | [20]
inactive: all other assays above

COc1ccc(CCC(=O)c2c(O)cc(O[C@@H]3O[C@H](CO)[C@@H](O)[C@H](O)[C@H]3O[C@@H]3O[C@@H](C)[C@H](O)[C@@H](O)[C@H]3O)cc2O)cc1O
not listed: [15] | [16] | [17] | [18] | [19] | [20]
inactive: all other assays above

CC(C)C[C@H](NC(=O)[C@@H]1O[C@H]1C(=O)O)C(=O)NCCCCN=C(N)N
inactive: [15] | [16] | [17] | [18] | [19]

O=C(/C=C/C=C/c1ccc2c(c1)OCO2)N1CCCCC1
inactive: [17] | [20]

CCc1cccc2c3c([nH]c12)[C@@](CC)(CC(=O)O)OCC3
inactive: [15]

C[C@]1(C2CCCC2)Cc2cc(OCC(=O)O)c(Cl)c(Cl)c2C1=O
inactive: [15] | [16] | [17] | [19]

CCOC(=O)C(CCc1ccccc1)NC(C)C(=O)N1Cc2ccccc2CC1C(=O)O (stereo unspecified)
inactive: [14] | [20]
